Assay results as given in PubChem BioAssay (NCI).
Where “and” joins values, the source holds several entries; their conditions need not be identical. Equal values may be shown once. About 83,000 compounds went through this panel and 20% of them were active in at least one assay; those are over-represented in the sample as a whole.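 In brief: 96-well plates, 48 h treatment, single concentration, percent growth endpoint.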 Unmarked numbers belong to inactive results. Calls of active or inactive are those of the source. Rule for the calls: active = growth percent below 10; inactive = the rest.

What follows are compounds tested on MDA-MB-468 breast (assay: NCI-60 one-dose screen, 48 h (100 = growth as untreated, 0 = no growth, -100 = all killed)). Conditions: 10 µM unless noted.

**Q.** How did the growth turn out when O=C(/C=C/c1ccccc1)c1c[nH]c2ccccc2c1=O was run?
**A.** -52.7% (active)

**Q.** How did the growth turn out when Oc1ccccc1-c1nnco1 was run?
**A.** 88.7%

**Q.** Cc1cc(C(=O)NN)c(C#N)c(=O)[nH]1 was tested. Which growth did it give?
**A.** 122%

**Q.** How did the growth turn out when C=C1C(=O)O[C@H]2[C@H]1CC/C(COC(=O)CCCCC(=O)OC/C1=C/CC[C@@]3(C)O[C@H]3[C@H]3OC(=O)C(=C)[C@@H]3CC1)=C\CC[C@@]1(C)O[C@@H]21 was run?
**A.** 45.5%

**Q.** With COc1ccc(C2=Nc3c(N)ncnc3NC(c3cccc(Nc4ccnc5cc(C(F)(F)F)ccc45)c3)C2)cc1 (stereo not given) as the compound, how does the growth read?
**A.** 46.9%

**Q.** With O=C(CSc1ccc2nnc(-c3cccc(F)c3)n2n1)Nc1ccc2c(c1)OCO2 as the compound, how does the growth read?
**A.** 23%

**Q.** For COCCn1cc(-c2nc(-c3c[nH]c4ncccc34)cs2)c2ccccc21, which growth is on record?
**A.** -7.09% (active)

**Q.** For CCN(CC)CCOC(=O)Nc1c(C(C)C)cccc1C(C)C, which growth is on record?
**A.** 97.3%

**Q.** Which growth does the source give for COc1ccc(C2=Cn3c(CCC(=O)c4nc5ccccc5[nH]4)nnc3SC2)cc1 here?
**A.** 77.4%

**Q.** With O=Cc1ncc(-c2ccc(C(F)(F)F)cc2)c(NC2CCCCCC2)n1 as the compound, how does the growth read?
**A.** 2.41% [100 µM] (active)

**Q.** For CN1CCN(c2ccc(C(=O)/C=C/c3cc(F)cc(C(F)(F)F)c3)cc2)CC1, which growth is on record?
**A.** 31.5%

**Q.** Which growth does the source give for Cc1[nH]nc2ccc(-c3nc4cnc(N5CCN(C)CC5)cn4c3Nc3ccc(F)cc3Br)cc12 here?
**A.** 56.2%

**Q.** How did the growth turn out when CC1(C)c2ccccc2C(=O)C1(Br)Cc1ccccc1 (stereo not given) was run?
**A.** 45.6%

**Q.** For O=C1CC[C@@H](C(=O)N[C@H]2CSSC[C@@H](C(=O)N/C=C/c3ccc(O)cc3)NC(=O)[C@H](Cc3ccccc3)NC(=O)[C@@H]3CCCN3C(=O)[C@@H]3CCCN3C2=O)N1, which growth is on record?
**A.** 89.5%

**Q.** With CCn1c(=O)c2c(=O)c3c4c(oc3oc2c2ccccc21)C(=O)c1ccccc1C4=O as the compound, how does the growth read?
**A.** -29.6% (active)

**Q.** With Cc1ncc(C(=O)Nc2ccc(CN3CCN(C)CC3)c(C(F)(F)F)c2)cc1C#Cc1cncc2ncccc12 as the compound, how does the growth read?
**A.** 99.3%

**Q.** For O=C(O)CNC(=O)CN1C(=O)c2ccccc2C1=O, which growth is on record?
**A.** 106%

**Q.** For CCOc1ccc(NC(=O)c2cc(OC)c(OC)c(OC)c2)cc1, which growth is on record?
**A.** 8.51% (active)

**Q.** O=C(Nc1ccc([N+](=O)[O-])cc1)C(=O)Nc1ccc([N+](=O)[O-])cc1 was tested. Which growth did it give?
**A.** 105%

**Q.** Which growth does the source give for C=CCOC(=O)C1=C(C)N(CC)C(=O)NC1c1c(Cl)n(C)c2ccccc12 (stereo not given) here?
**A.** 107%

**Q.** For COc1cc2oc3cc(=O)cc4oc(-c5ccccc5)cc(c2c2c1CCC(c1ccccc1)O2)c43 (stereo not given), which growth is on record?
**A.** 61.8%

**Q.** Which growth does the source give for Nc1ccccc1-c1ccn[nH]1 here?
**A.** 101%

**Q.** Which growth does the source give for COc1cc(C2CC(=O)c3c(C)nn(-c4nc5ccccc5[nH]4)c3C2)cc(OC)c1OC (stereo not given) here?
**A.** 82%

**Q.** How did the growth turn out when O=C(Oc1cccc2cccnc12)c1ccccc1 was run?
**A.** 71.7% and 93.1%

**Q.** With CCOc1ccc(NC(=O)CSc2oc(-c3ccccc3)nc2S(=O)(=O)c2ccc(F)cc2)cc1 as the compound, how does the growth read?
**A.** 58.4%

**Q.** For CC(c1ccccc1)N1C(=O)/C(=C/c2csc(C#N)n2)SC1=S (stereo not given), which growth is on record?
**A.** 63.5%

**Q.** Which growth does the source give for Clc1c(Cl)[n+](Cc2ccc3ccccc3c2)cn1Cc1ccc2ccccc2c1 here?
**A.** -22.6% (active)

**Q.** COc1cccc(NC(=O)c2sc3nc(C)c(C(C)=O)cc3c2N)c1 was tested. Which growth did it give?
**A.** -14.8% (active)

**Q.** For C=C1C(=O)O[C@H]2[C@H]1CC/C(CNC(=O)c1cccc3ccccc13)=C\CC[C@@]1(C)O[C@@H]21, which growth is on record?
**A.** 33.8%

**Q.** CSc1ccc(-c2ccccc(=O)c2O)cc1 was tested. Which growth did it give?
**A.** 11.5%

**Q.** How did the growth turn out when Nc1n[nH]c2ccc([C@@H]3Nc4c(F)cc5[nH]ncc5c4[C@H]4C5CCC(C5)[C@@H]34)cc12 (stereo not given in full) was run?
**A.** -4.88% (active)

**Q.** How did the growth turn out when CCN1C(=O)N(CC)C2Nn3c(s/c(=C4\C(=O)N(C)c5ccccc54)c3=O)=NC21 (stereo not given) was run?
**A.** 12.2%

**Q.** For CO[C@@H]1[C@H](N(C)C(=O)c2ccccc2)C[C@@H]2O[C@]1(C)n1c3ccccc3c3c4c(c5c6ccccc6n2c5c31)C(=O)NC4=O, which growth is on record?
**A.** -12.7% (active)

**Q.** How did the growth turn out when COc1c(Cl)cc(Cl)cc1Cl was run?
**A.** 110%

**Q.** Which growth does the source give for CCCCCCCCNc1ncnc2c1ncn2Cc1nnc2c3ccccc3c(Cl)nn12 here?
**A.** 40.6%

**Q.** How did the growth turn out when O=C1O[C@H]([C@H](O)CO)C(O)=C1O was run?
**A.** 90%

**Q.** How did the growth turn out when COc1cc(-c2nc(SCCC(C)C)nc(Nc3ccccc3Cl)c2C#N)cc(OC)c1OC was run?
**A.** 108%

**Q.** How did the growth turn out when O=c1c(-c2nc3ccccc3[nH]2)cc2ccccc2n1Cc1cn(Cc2ccccc2Cl)nn1 was run?
**A.** 14.1%

**Q.** How did the growth turn out when CC(=O)Nc1ncc(S(=O)(=O)c2ccc([N+](=O)[O-])cc2)s1 was run?
**A.** 107%

**Q.** Which growth does the source give for Cc1cc(NCCN(C(C)C)C(C)C)nc(/N=C(\N)Nc2ccc(Cl)c(C(F)(F)F)c2)n1 here?
**A.** -98.6% (active)
